Reference: the supplement of paper PMC6555819

Tests used:
Experiment in all cases: PBM binding z-score (relative to random genomic background probes); higher = stronger binding; sequences stand for … in GC…GCGATTGACAGCGTAGAATGAAGG
[1] = tested on: FXR:RXRa (NR concentration 270 nM, RXRa partner concentration 90 nM)
Procedure, shortened: (§1)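 Binding z-scores were set against random background probes. The data came from custom Agilent 4×180K protein-binding microarrays carrying double-stranded probes with 34-nt variable regions, incubated 1 h with ligand-free nuclear receptor dimers. Partner-specific antibodies detected binding, and scanned fluorescence was regression-normalized.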

[2] = tested on: LXRa:RXRa (NR concentration 270 nM, RXRa partner concentration 90 nM)
Procedure, shortened: as §1

[3] = tested on: LXRa homodimer (NR concentration 270 nM)
Procedure, shortened: as §1

[4] = tested on: LXRb:RXRa (NR concentration 270 nM, RXRa partner concentration 90 nM)
Procedure, shortened: as §1

[5] = tested on: LXRb homodimer (NR concentration 270 nM)
Procedure, shortened: as §1

[6] = tested on: PPARa:RXRa (NR concentration 270 nM, RXRa partner concentration 90 nM)
Procedure, shortened: as §1

[7] = tested on: PPARg:RXRa (NR concentration 180 nM, RXRa partner concentration 90 nM)
Procedure, shortened: as §1

[8] = tested on: PPARg:RXRa 270nM:90nM, anti-RXR (NR concentration 270 nM, RXRa partner concentration 90 nM)
Procedure, shortened: as §1

[9] = tested on: PPARg:RXRa 30nM:10nM, anti-RXR (NR concentration 30 nM, RXRa partner concentration 10 nM)
Procedure, shortened: as §1

[10] = tested on: PPARg:RXRa 90nM:30nM, anti-RXR (NR concentration 90 nM, RXRa partner concentration 30 nM)
Procedure, shortened: as §1

| Sequence | PBM binding z-score [1] | PBM binding z-score [2] | PBM binding z-score [3] | PBM binding z-score [4] | PBM binding z-score [5] | PBM binding z-score [6] | PBM binding z-score [7] | PBM binding z-score [8] | PBM binding z-score [9] | PBM binding z-score [10] |
| --- | --- | --- | --- | --- | --- | --- | --- | --- | --- | --- |
| CAAACTAGGACACGAAAGGTCAAAGTCGAATGAC | 5.33 | 5.73 | 6.38 | 5.43 | 1.98 | 5.8 | 6.54 | 6.27 | 3.92 | 5.63 |
| CCCGAAAGGTCGTGCTCAGGTGAGTATACCAAAC | 5.73 | 4.05 | 0.438 | 3.37 | 0.415 | 4.94 | 2.94 | 3.87 | 0.899 | 2.53 |
| ATCGAAAGGTCGACGGGGTGAGTATACACCGTTT | 4.95 | 3.54 | 0.287 | 3.23 | 0.368 | 4.57 | 3 | 3.48 | 0.859 | 2.28 |
| GCGAATGGGGCATCAGCAGGTTACCATAACTTAA | -0.164 | -0.221 | -0.232 | 0.924 | -0.446 | 0.796 | 0.281 | -0.0121 | -0.215 | -0.384 |
| TTTCCAAGGTGAAGGTCGTTGATCCCTCTGTAGA | 2.77 | 2.31 | 0.296 | 1.8 | -0.21 | 2.81 | 2.68 | 3.7 | 1.88 | 3.35 |
| CAAACTAGGTCACCGGAAGGTCAAAGGCCGCATG | 6.24 | 5.81 | 4.23 | 5.17 | 1.01 | 6.34 | 9.9 | 7.75 | 6.27 | 7.97 |
| CGTCCAAGGTCAAAGGTCAGTGTAGAGATGACGG | 8.42 | 7.04 | 3.99 | 6.49 | 1.91 | 7.25 | 10.7 | 9.05 | 7.79 | 9.69 |
| CGTCCAAGGTCAGAGAGGTCAATGAATGCCGAGT | 6.53 | 5.92 | 4.51 | 5.64 | 0.884 | 5.36 | 3.79 | 4.67 | 1.52 | 3.58 |
| CCTAGCAGGCCAATCTGAGTCACTCAAGGCTTGA | -0.524 | -0.573 | -0.759 | -0.644 | -0.64 | -0.513 | -0.183 | -0.961 | -0.966 | -1.25 |
| GGAACGAGGGCAAAGTTTATAGCATCTGTCGACG | 1.77 | 1.29 | 0.174 | 1.19 | -0.358 | 4.45 | 7.54 | 7.55 | 7 | 7.92 |
| ACTAGCACGCCAAGTTTGGGTCACTCAAACAAAG | 0.0024 | -0.138 | -0.715 | 0.642 | -0.337 | 1.17 | -0.0065 | -0.00833 | -0.577 | -0.34 |
| CGAACGAGGGCATGAGTTGAAAGCAAATGCCGAT | 0.434 | 0.165 | -0.523 | 0.0977 | -0.959 | 1.85 | 1.37 | 1.83 | 0.552 | 1.12 |
| ATCTCTAGGTAAAGTTCAGGGAAAGATCGATAGA | 1.49 | 2.4 | 1.88 | 1.58 | 1.03 | 2.86 | 3.53 | 4.62 | 2.77 | 4.35 |
| GCTAGCAGCCCATTTGGGTCACTCAATGACGGGC | -0.281 | -0.586 | -0.832 | -0.285 | -0.892 | 0.853 | 0.291 | 0.0178 | -0.724 | -0.506 |
| ATATGTAGGTTAAGTGTCATTCAGGTTGGTTCGC | 1.68 | 2.16 | 1.09 | 1.93 | 0.826 | 4.74 | 7.81 | 7.39 | 6.14 | 7.88 |
| CGTCCAAGGTTAATGCTAGGTCAGTGAAAGCATT | 1.98 | 4.46 | 1.76 | 2.28 | -0.518 | 2.21 | 0.161 | 0.685 | -0.233 | 0.133 |
| CATCCAAGGTCAATGCTAGGTCAGTGAAAGCATT | 6.67 | 5.98 | 4.36 | 4.42 | 1.77 | 5.06 | 4.32 | 4.66 | 1.44 | 3.53 |
| TCTATCAGTTGAAGGGCAACCGACGAGTCCGTTT | 0.369 | 0.777 | -0.273 | 0.501 | -0.0897 | 0.935 | 0.152 | 2 | 3.44 | 2.89 |
| ATATGTAGGTTACATCAGGGTCATTCAGGCTATG | 3.26 | 4.84 | 2.29 | 3.97 | 0.66 | 5.17 | 6.84 | 5.54 | 3.17 | 4.87 |
| TAGCCTAGGTCATTGGGCCGGTATAGTACGCATC | 4.26 | 2.99 | 0.765 | 2.23 | 0.429 | 3.43 | 2.46 | 2.72 | 0.313 | 1.53 |
| AGAATGAGGTTATACGTAGATCAGCGAAGAAAGT | 1.93 | 1.66 | -0.0526 | 1.22 | -0.284 | 3.27 | 1.91 | 1.88 | 0.445 | 1.21 |
| GCTCGGAAGACAAGGTCAGAGCTTTGTCCGTAGA | 1.01 | 1.26 | -0.528 | 0.906 | -1.34 | 1.97 | 0.0442 | 0.519 | -0.417 | 0.239 |
| ATCTCTAGGTAACCAAGTCCAGTGAATGCCGAAC | 0.284 | 0.199 | -0.00888 | 0.0348 | 0.546 | 0.54 | 0.444 | 0.891 | 0.172 | 0.381 |
| CGTCCAAGGTCAGCAGGTCAGTGGAAGCGACGTG | 5.74 | 3.85 | 0.538 | 2.96 | -0.217 | 4.94 | 4.05 | 4.15 | 0.99 | 2.87 |
